# Test results: PubChem BioAssay (NCATS)
# Several values for one entry are separate records, joined by “and”; a condition that tells them apart may be missing. Equal values may be shown once. Records with an inconclusive call do not appear. A number with no mark means an inactive call. Activity calls are given as the source filed them. The call rests on the fitted dose curve; in most records, active means well fitted curve in the direction sought with a large enough effect; inconclusive means small, poorly fitted or top-dose-only effect, or another doubt; inactive means no such curve, though single readings can be large; an effect the other way counts as inactive or inconclusive.
# Assay: qHTS assay to identify small molecule inhibitors of chordoma cells - UCH-2 (AID 1259356)
# Details: UCH-2 chordoma viability, CellTiter-Glo ATP luminescence, 48 h; series mostly up to 46.1 µM; activity change, negative = inhibition: at the top concentration
# On the % scale 0 is the no-effect control and ±100 the full control effect.
row,SMILES,"activity change, negative = inhibition"
1,CO[C@@]1(NC(=O)C2SC(=C(C(N)=O)C(=O)O)S2)C(=O)N2C(C(=O)O)=C(CSc3nnnn3C)CS[C@@H]21 (some centres undefined),17% [at 20.6 µM]
2,CC(=O)N=c1sc(S(N)(=O)=O)nn1C,27.6% [at 20.6 µM]
3,CC(=O)Oc1cc(C(F)(F)F)ccc1C(=O)O,4.57% [at 20.6 µM]
4,NC(N)=NCC1COc2ccccc2O1 (centres undefined),-3.02%
5,CCCCC[C@H](O)/C=C/[C@@H]1[C@H]2C/C(=C/CCCC(=O)O)O[C@H]2C[C@H]1O,4.28%
6,Cc1ccccn1,-0.899%
7,O=C(O)CCCC/C=C(\c1ccccc1)c1cccnc1,-3.16%
8,CO[C@H]1C=CO[C@@]2(C)Oc3c(C)c(O)c4c(O)c(cc(O)c4c3C2=O)NC(=O)/C(C)=C\C=C/[C@H](C)[C@H](O)[C@@H](C)[C@@H](O)[C@@H](C)[C@H](OC(C)=O)[C@@H]1C,-5.66%
9,O=C(O)c1ccc(NC2OC[C@@H](O)[C@H](O)[C@H]2O)cc1 (some centres undefined),-18%
10,CC(=O)OCC(=O)[C@@]1(O)CC[C@H]2[C@@H]3CCC4=CC(=O)CC[C@]4(C)C3=CC[C@@]21C,3.54%
11,Nc1nc(=O)n([C@@H]2CS[C@H](CO)O2)cc1F,-3.28%
12,O=C(O)c1cc(N=Nc2ccc(O)c(C(=O)O)c2)ccc1O,3.04%
13,CC(C)C1=CC2=CC[C@@H]3[C@](C)(CCC[C@@]3(C)C(=O)O)[C@H]2CC1,9.56%
14,C[C@@H]1C[C@H]2[C@@H]3CCC4=CC(=O)C=C[C@]4(C)[C@@]3(F)[C@@H](O)C[C@]2(C)[C@@]1(O)C(=O)COC(=O)c1cccc(S(=O)(=O)O)c1,1.26%
15,CC(=O)Nc1ccc(OC(=O)c2ccccc2O)cc1,13.7%
16,CC(C)CN(C[C@@H](OP(=O)(O)O)[C@H](Cc1ccccc1)NC(=O)O[C@H]1CCOC1)S(=O)(=O)c1ccc(N)cc1,12.9%
17,CC(=O)Nc1ccc(NC(=S)NC(=O)c2ccc(C(C)(C)C)cc2)cc1,-28.5%
18,C=CCN1CCCC1CNC(=O)c1cc(S(N)(=O)=O)cc(OC)c1OC (centres undefined),-1.92%
19,CCC(Oc1ccccc1)C(=O)N[C@@H]1C(=O)N2[C@@H]1SC(C)(C)[C@@H]2C(=O)O (some centres undefined),11.3%

row,SMILES,"activity change, negative = inhibition"
1,OCCCNc1ccccc1,4.31%
2,CC(C)(C)C(=O)OCC(=O)[C@H]1CC[C@H]2[C@@H]3CCC4=CC(=O)CC[C@]4(C)[C@H]3CC[C@]12C,-1.87%
3,OC1OC[C@@H](O)[C@H](O)[C@@H]1O (some centres undefined),7.51%
4,CO/N=C(\C(=O)N[C@@H]1C(=O)N2C(C(=O)O)=C(CSc3nc(C)c(CC(=O)O)s3)CS[C@H]12)c1csc(N)n1,0.515%
5,COC(=O)C(CN)c1c[nH]c2ccc(OC)cc12 (centres undefined),11.9%
6,NCC[C@H](O)C(=O)N[C@@H]1C[C@H](N)[C@@H](O[C@H]2O[C@H](CN)CC[C@H]2N)[C@H](O)[C@H]1O[C@H]1O[C@H](CO)[C@@H](O)[C@H](N)[C@H]1O,-0.661%
7,COc1cc(S(C)=O)ccc1-c1nc2ncccc2[nH]1 (centres undefined),-2.02%
8,CCN(CC)C(=O)[C@]1(c2ccccc2)C[C@@H]1CN,-4.22%
9,C=CC[N@@+]12CC[C@@]34c5ccccc5N5/C=C6/[C@H]7C[C@H]8[C@@]9(CC[N@@+]8(CC=C)C/C7=C/CO)c7ccccc7N(/C=C(/[C@@H](C[C@@H]31)/C(=C\CO)C2)[C@H]54)[C@@H]69,7.04% [at 20.6 µM]
10,O=C(O)c1cc(O)c2c(c1)[C@H]([C@H]1c3cc(C(=O)O)cc(O)c3C(=O)c3c(O[C@@H]4O[C@H](CO)[C@@H](O)[C@H](O)[C@H]4O)cccc31)c1cccc(O[C@@H]3O[C@H](CO)[C@@H](O)[C@H](O)[C@H]3O)c1C2=O,-5.11%
11,CC(CC=O)CCCC(C)(C)O (centres undefined),-3.06%
12,NC(Cc1ccccc1)C(=O)O (centres undefined),-7.45%
13,CC(C)c1nc(N(C)S(C)(=O)=O)nc(-c2ccc(F)cc2)c1/C=C/C(O)CC(O)CC(=O)O (centres undefined),-0.174%
14,CO[C@H]1C[C@H](O[C@H]2[C@H](C)[C@@H](O[C@@H]3O[C@H](C)C[C@H](N(C)C)[C@H]3O)[C@@H](C)C[C@]3(CO3)C(=O)[C@H](C)[C@@H](O)[C@@H](C)[C@@H](C)OC(=O)[C@@H]2C)O[C@@H](C)[C@@H]1O,11.5% [at 20.6 µM]
15,C=CCOc1ccc(CC(=O)O)cc1Cl,6.56%
16,CC(C)(Oc1ccc(C2CCCc3ccccc32)cc1)C(=O)O (centres undefined),6.74%
17,COc1ccc([C@@H]2CC(=O)c3c(O)cc(O[C@@H]4O[C@H](CO[C@@H]5O[C@@H](C)[C@H](O)[C@@H](O)[C@H]5O)[C@@H](O)[C@H](O)[C@H]4O)cc3O2)cc1O,7.62% [at 20.6 µM]
18,O=C(Cc1cccs1)N[C@@H]1C(=O)N2C(C(=O)[O-])=C(C[n+]3ccccc3)CS[C@H]12,12.5%

# Assay: P-glycoprotein substrates identified in KB-8-5-11 adenocarcinoma cell line, qHTS therapeutic library screen (AID 1346987); further: nearly all actives have a fitted effect of over 65% in size; further: potency means the concentration at half of the fitted maximal effect
# Details: KB-8-5-11 (P-gp overexpressing) viability, CellTiter-Glo, 72 h; series mostly up to 44.5 µM; activity change, negative = cytotoxicity: at the top concentration
# In short: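 P-gp-mediated resistance screen: KB-8-5-11 cells treated 72 h with compounds in dose-response. CellTiter-Glo viability.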
SMILES,"activity change, negative = cytotoxicity",Potency
CO[C@@]1(NC(=O)C2SC(=C(C(N)=O)C(=O)O)S2)C(=O)N2C(C(=O)O)=C(CSc3nnnn3C)CS[C@@H]21 (some centres undefined),7.42% [at 17.3 µM],
CC(=O)N=c1sc(S(N)(=O)=O)nn1C,5.7% [at 17.3 µM],
CC(=O)Oc1cc(C(F)(F)F)ccc1C(=O)O,-5.08% [at 17.3 µM],
NC(N)=NCC1COc2ccccc2O1 (centres undefined),2.51%,
CCCCC[C@H](O)/C=C/[C@@H]1[C@H]2C/C(=C/CCCC(=O)O)O[C@H]2C[C@H]1O,-6.85%,
Cc1ccccn1,6.6%,
O=C(O)CCCC/C=C(\c1ccccc1)c1cccnc1,6.16%,
CO[C@H]1C=CO[C@@]2(C)Oc3c(C)c(O)c4c(O)c(cc(O)c4c3C2=O)NC(=O)/C(C)=C\C=C/[C@H](C)[C@H](O)[C@@H](C)[C@@H](O)[C@@H](C)[C@H](OC(C)=O)[C@@H]1C,-5.64%,
O=C(O)c1ccc(NC2OC[C@@H](O)[C@H](O)[C@H]2O)cc1 (some centres undefined),-2.08%,
CC(=O)OCC(=O)[C@@]1(O)CC[C@H]2[C@@H]3CCC4=CC(=O)CC[C@]4(C)C3=CC[C@@]21C,-11.2%,
Nc1nc(=O)n([C@@H]2CS[C@H](CO)O2)cc1F,3.71%,
O=C(O)c1cc(N=Nc2ccc(O)c(C(=O)O)c2)ccc1O,1.33%,
CC(C)C1=CC2=CC[C@@H]3[C@](C)(CCC[C@@]3(C)C(=O)O)[C@H]2CC1,-14.2%,
C[C@@H]1C[C@H]2[C@@H]3CCC4=CC(=O)C=C[C@]4(C)[C@@]3(F)[C@@H](O)C[C@]2(C)[C@@]1(O)C(=O)COC(=O)c1cccc(S(=O)(=O)O)c1,6.32%,
CC(=O)Nc1ccc(OC(=O)c2ccccc2O)cc1,-4.65%,
CC(C)CN(C[C@@H](OP(=O)(O)O)[C@H](Cc1ccccc1)NC(=O)O[C@H]1CCOC1)S(=O)(=O)c1ccc(N)cc1,-9.68%,
CC(=O)Nc1ccc(NC(=S)NC(=O)c2ccc(C(C)(C)C)cc2)cc1,,6.51 µM (active) and 9.2 µM (active)
C=CCN1CCCC1CNC(=O)c1cc(S(N)(=O)=O)cc(OC)c1OC (centres undefined),-13.7%,
CCC(Oc1ccccc1)C(=O)N[C@@H]1C(=O)N2[C@@H]1SC(C)(C)[C@@H]2C(=O)O (some centres undefined),4.83%,

SMILES,"activity change, negative = cytotoxicity",Potency
OCCCNc1ccccc1,-3.39%,
CC(C)(C)C(=O)OCC(=O)[C@H]1CC[C@H]2[C@@H]3CCC4=CC(=O)CC[C@]4(C)[C@H]3CC[C@]12C,-12%,
OC1OC[C@@H](O)[C@H](O)[C@@H]1O (some centres undefined),13.5%,
CO/N=C(\C(=O)N[C@@H]1C(=O)N2C(C(=O)O)=C(CSc3nc(C)c(CC(=O)O)s3)CS[C@H]12)c1csc(N)n1,0.373%,
COC(=O)C(CN)c1c[nH]c2ccc(OC)cc12 (centres undefined),-5.15%,
NCC[C@H](O)C(=O)N[C@@H]1C[C@H](N)[C@@H](O[C@H]2O[C@H](CN)CC[C@H]2N)[C@H](O)[C@H]1O[C@H]1O[C@H](CO)[C@@H](O)[C@H](N)[C@H]1O,17.8%,
COc1cc(S(C)=O)ccc1-c1nc2ncccc2[nH]1 (centres undefined),2.89%,
CCN(CC)C(=O)[C@]1(c2ccccc2)C[C@@H]1CN,4.7%,
C=CC[N@@+]12CC[C@@]34c5ccccc5N5/C=C6/[C@H]7C[C@H]8[C@@]9(CC[N@@+]8(CC=C)C/C7=C/CO)c7ccccc7N(/C=C(/[C@@H](C[C@@H]31)/C(=C\CO)C2)[C@H]54)[C@@H]69,-1.61% [at 17.3 µM],
O=C(O)c1cc(O)c2c(c1)[C@H]([C@H]1c3cc(C(=O)O)cc(O)c3C(=O)c3c(O[C@@H]4O[C@H](CO)[C@@H](O)[C@H](O)[C@H]4O)cccc31)c1cccc(O[C@@H]3O[C@H](CO)[C@@H](O)[C@H](O)[C@H]3O)c1C2=O,-9.65%,
CC(CC=O)CCCC(C)(C)O (centres undefined),10.1%,
NC(Cc1ccccc1)C(=O)O (centres undefined),7.44%,
CC(C)c1nc(N(C)S(C)(=O)=O)nc(-c2ccc(F)cc2)c1/C=C/C(O)CC(O)CC(=O)O (centres undefined),10.7%,
CO[C@H]1C[C@H](O[C@H]2[C@H](C)[C@@H](O[C@@H]3O[C@H](C)C[C@H](N(C)C)[C@H]3O)[C@@H](C)C[C@]3(CO3)C(=O)[C@H](C)[C@@H](O)[C@@H](C)[C@@H](C)OC(=O)[C@@H]2C)O[C@@H](C)[C@@H]1O,0.198% [at 17.3 µM],
C=CCOc1ccc(CC(=O)O)cc1Cl,-2.22%,
CC(C)(Oc1ccc(C2CCCc3ccccc32)cc1)C(=O)O (centres undefined),-1.01%,
COc1ccc([C@@H]2CC(=O)c3c(O)cc(O[C@@H]4O[C@H](CO[C@@H]5O[C@@H](C)[C@H](O)[C@@H](O)[C@H]5O)[C@@H](O)[C@H](O)[C@H]4O)cc3O2)cc1O,0.453% [at 17.3 µM],
O=C(Cc1cccs1)N[C@@H]1C(=O)N2C(C(=O)[O-])=C(C[n+]3ccccc3)CS[C@H]12,10.6%,
